We go through 16 compounds from PubChem BioAssay (NCI).

Holding throughout (experiment): NCI-60 one-dose screen, 48 h (100 = growth as untreated, 0 = no growth, -100 = all killed)
The subject of one assay is HCT-15 colon. The conditions noted are these: 10 µM.
Another assay deals with HT29 colon. The following applies: 10 µM.
A further assay has as its system SNB-75 CNS. The conditions noted are these: 10 µM.
The test system of a further assay is SNB-19 CNS. The following applies: 10 µM.
In a further assay the test system is PC-3 prostate. The conditions noted are these: 10 µM.
In a further assay the test system is SK-MEL-5 melanoma. The conditions noted are these: 10 µM.
The next assay has as its system UACC-62 melanoma. The conditions noted are these: 10 µM unless noted.
For another assay, the system named is LOX IMVI melanoma. The conditions noted are these: 10 µM.
A further assay deals with SK-MEL-28 melanoma. The following applies: 10 µM.

About 83,000 compounds went through this panel and 20% of them were active in at least one assay; those are over-represented in the sample as a whole.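 Note: values are percent growth. 100 is the growth of untreated cells, values between 100 and 0 indicate rising inhibition; between -100 and 0 indicates cell death.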 Values without a mark were called inactive. Calls of active or inactive are those of the source. Rule for the calls: active = growth percent below 10; inactive = the rest.

Turning to `O=C(Cc1ccc(OCc2ccccc2)cc1)NCc1ccc2c(c1)OCO2`, the growth with HCT-15 colon is 48.9%; in the assay on HT29 colon it was 27.4%; with SNB-75 CNS, 91.8%; in the assay on SNB-19 CNS it was 85.7%; in the assay on PC-3 prostate, 64.6%; with SK-MEL-5 melanoma, 95.8%. In addition, the values for the growth with UACC-62 melanoma, with LOX IMVI melanoma and with SK-MEL-28 melanoma were 61.8%, 50% and 74.7%, respectively.

Turning to `C=CCCCCCCCCCOC(C)=O`, the growth is 114% in the assay with HCT-15 colon; 103% with HT29 colon; 101% in the assay on SNB-75 CNS; 98.3% in the assay on SNB-19 CNS; 95.2% in the assay on PC-3 prostate; 101% with SK-MEL-5 melanoma. For the same compound, the growth is 95.7% in the assay on UACC-62 melanoma, 99.2% with LOX IMVI melanoma and 112% in the assay on SK-MEL-28 melanoma.

Take `COc1cc(CCN=Cc2ccccc2O)c([N+](=O)[O-])cc1OC`: the growth in the assay with HCT-15 colon was 92.3%; in the assay on HT29 colon it was 101%; in the assay with SNB-75 CNS, 96.6%; with SNB-19 CNS, 99.3%; with PC-3 prostate it was 98.9%; with SK-MEL-5 melanoma, 101%. For the same compound, the values for the growth with UACC-62 melanoma, in the assay on LOX IMVI melanoma and in the assay with SK-MEL-28 melanoma were 109%, 99.4% and 113%, respectively.

As for `c1ccc(CN2COc3c(ccc4c3OCN(Cc3ccccc3)C4)C2)cc1`, the growth in the assay on HCT-15 colon is 28%; in the assay on HT29 colon, 27%; with SNB-75 CNS, 43.7%; in the assay on SNB-19 CNS it was 24%; with PC-3 prostate it was 36.5%; in the assay with UACC-62 melanoma, -39.1% (active). Moreover, the growth in the assay on SK-MEL-28 melanoma is 34.1%.

`C/C(=N\NC(=O)c1ccccc1N)c1ccccc1O`: the growth with HCT-15 colon is 26.5%; in the assay with HT29 colon, 37%; with SNB-75 CNS, 83%; with SNB-19 CNS, 56.6%; in the assay on PC-3 prostate, 50.3%; in the assay with SK-MEL-5 melanoma, 60.5%. The growth was 32% in the assay with UACC-62 melanoma, 36.7% with LOX IMVI melanoma and 60.9% in the assay with SK-MEL-28 melanoma.

`CN(C)c1ccc2nc3ccc(=N)cc-3sc2c1`: the growth with HCT-15 colon was 38.8%; in the assay on HT29 colon, 85.3%; with SNB-75 CNS, 22.3%; with SNB-19 CNS it was 81.1%; in the assay on PC-3 prostate, 12.3%; with SK-MEL-5 melanoma, 0.247% (active). For the same compound, the growth with UACC-62 melanoma was 36%; with SK-MEL-28 melanoma, 82.9%.

As to `Sc1ccc(Nc2c3ccccc3nc3ccccc23)cc1`, the growth was 79.4% in the assay on HCT-15 colon; 88.6% in the assay with HT29 colon; 61.9% in the assay with SNB-75 CNS; 79.8% in the assay on SNB-19 CNS; 76.5% with PC-3 prostate; 56.6% in the assay with SK-MEL-5 melanoma. Also, the growth in the assay on UACC-62 melanoma is 63%; in the assay with LOX IMVI melanoma, 88.5%; in the assay with SK-MEL-28 melanoma it was 101%.

Take `CC(=O)c1ccc(N=C(C#N)C2=C(O)c3ccccc3C2=O)cc1`: the growth was 113% in the assay on HCT-15 colon; 98.7% with HT29 colon; 78.8% in the assay on SNB-75 CNS; 101% in the assay on SNB-19 CNS; 100% in the assay on PC-3 prostate; 109% in the assay with UACC-62 melanoma. Besides, the growth in the assay with SK-MEL-28 melanoma was 113%.

For the compound `COc1cc(/C=C(\C#N)C(=O)c2ccccc2)ccc1OCc1ccccc1`, the growth in the assay on HCT-15 colon was 98.9%; in the assay on HT29 colon it was 105%; in the assay with SNB-75 CNS, 91.7%; in the assay on SNB-19 CNS, 100%; in the assay on PC-3 prostate it was 95.2%; with SK-MEL-5 melanoma, 102%. The growth with UACC-62 melanoma was 97.2%; with LOX IMVI melanoma, 90.9%; with SK-MEL-28 melanoma, 112%.

With `CC(CN1CCCCC1)NC(=O)c1scnc1-c1ccccc1` (stereo not drawn), the growth was 103% in the assay with HCT-15 colon; 94.2% with HT29 colon; 86.1% with SNB-75 CNS; 107% in the assay with SNB-19 CNS; 101% with SK-MEL-5 melanoma; 107% in the assay on UACC-62 melanoma. The figures for the growth in the assay with LOX IMVI melanoma and in the assay on SK-MEL-28 melanoma were 95.2% and 107%, respectively.

As to `CC(CC(=O)c1ccccc1)c1ccccc1` (stereo not drawn), the growth with HCT-15 colon was 108%; with HT29 colon, 95.7%; in the assay with SNB-75 CNS it was 104%; in the assay with SNB-19 CNS, 109%; in the assay with PC-3 prostate, 99.5%; with UACC-62 melanoma, 107%. The growth in the assay on SK-MEL-28 melanoma was 101%.

Consider `CC(C(=O)O)(C1CCCCC1)C1(O)CCCCC1` (stereo not drawn), for which the growth in the assay on HCT-15 colon is 104%; in the assay on HT29 colon, 101%; in the assay on SNB-75 CNS, 85.2%; with SNB-19 CNS, 111%; in the assay on PC-3 prostate, 94.9%; in the assay on UACC-62 melanoma, 113%. Further, the values for the growth in the assay on LOX IMVI melanoma and with SK-MEL-28 melanoma were 95.3% and 107%, respectively.

With `CC[N+](C)(CC)CCO`, the growth is 97.8% with HCT-15 colon; 103% in the assay with HT29 colon; 108% in the assay with SNB-75 CNS; 97.7% in the assay with SNB-19 CNS; 102% in the assay on PC-3 prostate; 101% with SK-MEL-5 melanoma. Also, the figures for the growth in the assay with UACC-62 melanoma and with SK-MEL-28 melanoma were 102% and 110%, respectively.

Regarding `O=C(Nc1ccccc1C(=O)NCC1CC1)c1cccs1`, the growth with HCT-15 colon was 93.8%; in the assay with HT29 colon, 105%; in the assay with SNB-75 CNS, 70.3%; with SNB-19 CNS it was 100%; in the assay with PC-3 prostate, 94.6%; in the assay with SK-MEL-5 melanoma it was 98.7%. The growth with UACC-62 melanoma was 98.4%; in the assay with LOX IMVI melanoma, 102%; in the assay with SK-MEL-28 melanoma it was 110%.

Consider `O=S(=O)(Cc1ccccc1)c1ccccc1`, for which the growth is 102% in the assay on HCT-15 colon; 107% with HT29 colon; 88.5% in the assay with SNB-75 CNS; 107% in the assay on SNB-19 CNS; 102% in the assay with PC-3 prostate; 104% in the assay on SK-MEL-5 melanoma. Moreover, the growth was 111% with UACC-62 melanoma, 107% in the assay with LOX IMVI melanoma and 98.5% with SK-MEL-28 melanoma.

Regarding `CCOC(=O)C/C(C)=N\O`, the growth with HCT-15 colon is 103%; in the assay on HT29 colon it was 98.9%; in the assay with SNB-75 CNS, 118%; with SNB-19 CNS, 99.2%; in the assay with PC-3 prostate, 96.8%; with SK-MEL-5 melanoma, 100%. Besides, the growth in the assay on UACC-62 melanoma was 107%; with SK-MEL-28 melanoma, 121%.
